ADAM10 inh = inhibits human ADAM10 | 370,000 compounds, 0.62% hits | recombinant ADAM10, EDANS/DABCYL FRET peptide cleavage, 3 h | inhibition, % at 7 µM | O14672;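 active = inhibition above a per-campaign cutoff equal to the mean of compounds falling between control-based bounds plus 3 SD, cut at about 20% in these data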;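 note: 0% = DMSO wells while the 100% control is not disclosed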
rCAG RNA binder = binds r(CAG) RNA repeats. r(CAG) RNA repeat, TO-PRO-1 dye displacement fluorescence. inhibition, % at 3 µM. 370,000 compounds, 1.3% hits. AID 651821;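 active = inhibition above the plate cutoff, the mean of all test compounds on that plate plus 3 SD, cut at about 35% in these data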;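 note: 0% = DMSO alone and 100% = 100 µM mitoxantrone as full dye displacement; higher means more dye released from RNA so lower well fluorescence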
GRIN3A LBD mod = modulators (binders) of human NR3A ligand-binding domain | NR3A LBD differential scanning fluorimetry, Tm shift; 0% = protein alone, 100% = glycine-bound protein | Tm shift relative to glycine control, % at 25 µM | 340,000 compounds, 2.5% hits | AID 1259313;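 active = melting temperature shift of at least 10% of the positive control shift, at one fixed dose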
AHR activator = activates the human aryl hydrocarbon receptor; P35869; AHR-responsive luciferase reporter cells, luminescence; activation, % at 5 µM; 320,000 compounds, 2.5% hits; in the data active = activation above about 47%;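 note: 0% = vehicle wells and 100% = reference agonist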
ADAM17 inh = ADAM17 inhibition, QFRET primary screen; recombinant ADAM17, EDANS/DABCYL FRET peptide cleavage; 370,000 compounds, 0.83% hits; P78536; inhibition, % at 6.95 µM; AID 720648;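 active = inhibition above the mean of compounds lying between control limits plus 3 SD, set per campaign, cut at about 8.5% in these data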;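 note: 0% = DMSO-only wells as the low control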
Target sequence (P78536 215-824 limits assumed): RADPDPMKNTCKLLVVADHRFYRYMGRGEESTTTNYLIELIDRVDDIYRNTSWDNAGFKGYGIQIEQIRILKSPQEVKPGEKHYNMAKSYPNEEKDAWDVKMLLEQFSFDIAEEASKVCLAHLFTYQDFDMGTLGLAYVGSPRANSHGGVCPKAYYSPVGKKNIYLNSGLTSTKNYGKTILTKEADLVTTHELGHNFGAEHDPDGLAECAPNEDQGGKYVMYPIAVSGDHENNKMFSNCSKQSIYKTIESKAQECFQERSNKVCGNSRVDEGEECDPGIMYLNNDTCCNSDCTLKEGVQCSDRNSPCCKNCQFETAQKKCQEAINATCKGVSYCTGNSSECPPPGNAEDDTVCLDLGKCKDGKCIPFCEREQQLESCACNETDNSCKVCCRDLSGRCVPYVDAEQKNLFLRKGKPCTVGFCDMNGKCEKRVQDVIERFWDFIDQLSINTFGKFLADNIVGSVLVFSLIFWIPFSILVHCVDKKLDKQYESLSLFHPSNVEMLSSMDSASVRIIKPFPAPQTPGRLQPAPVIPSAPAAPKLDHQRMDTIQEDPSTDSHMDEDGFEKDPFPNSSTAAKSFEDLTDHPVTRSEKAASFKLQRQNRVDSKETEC
proKLK7 act = activates the human kallikrein-7 zymogen. purified proKLK7, EDANS-DABCYL substrate fluorescence; 100% is mature enzyme control, 0% vehicle. AID 652039. P49862. 370,000 compounds, 0.9% hits. activation, % at 7 µM;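 active = activation above the mean of all tested compounds plus 3 SD, computed per campaign excluding outliers beyond control limits, cut at about 13% in these data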
AHR act cf = confirmation of human aryl hydrocarbon receptor activators | shares compounds with AHR activator | human cells, AHR-responsive luciferase reporter, luminescence | activation, % at 9 µM | 2,300 compounds, 87% hits | AID 2845; in the data active = activation above about 49%;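 note: HepG2 hepatoma cells carrying a DRE-driven firefly luciferase reporter; 0% = vehicle wells and 100% = reference agonist wells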
PXR counter = counter-screen for AHR activators: human PXR activators; cell-based PXR reporter, luciferase luminescence; activation, % at 11.6 µM; 2,300 compounds, 88% hits; AID 434939; shares compounds with AHR activator; in the data active = activation above about 11%;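 note: human hepatoma DPX-2 cells expressing full-length human PXR; 0% = DMSO and 100% = reference agonist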
Starred values were filed as active, the others as inactive; i = inactive; . = no result given. This is a sample that favours compounds with a hit; in the whole collection about 7% have one here.

SMILES | ADAM10 inh | rCAG RNA binder | GRIN3A LBD mod | AHR activator | ADAM17 inh | proKLK7 act | AHR act cf | PXR counter
CS(=O)(=O)c1sc(C#N)c2c1C(=O)CC(c1ccccc1)C2 (stereo not given) | -3 | -2 | 0 | 8 | -5 | 0 | . | .
C/C(=N\NC(=S)Nc1cccc(C)c1)c1ccccc1 | -10 | 2 | -11 | 84* | -6 | -3 | 111* | 42*
S=c1nc(COc2ccccc2)[nH]c2ccccc12 | 4 | 13 | -2 | 124* | 2 | 1 | 125* | 14*
O=C(Oc1cccc(-c2cnc3ccccc3n2)c1)c1ccco1 | 4 | -1 | -1 | 99* | 2 | 1 | 44 | 9
COc1ccc(OC)c(/C=N/NC(=O)CNC(=O)c2ccc(S(=O)(=O)N3CCOCC3)cc2)c1 | -9 | -2 | 4 | 125* | -2 | 0 | 8 | 5
CC(NS(=O)(=O)c1cc2c3c(c1)CCC(=O)N3CCC2)c1ccccc1 (stereo not given) | -7 | -6 | 1 | 0 | -4 | 0 | . | .
Cc1ccc(N/N=C(\C#N)C(=N)N2CCOCC2)cc1 | 4 | 0 | -19 | 123* | 4 | -1 | 115* | 16*
CCCC1CCC2(CCCN2CCOC(=O)Nc2ccc(Br)cc2)CC1 (stereo not given) | -5 | . | . | . | -2 | . | . | .
Cc1ccc2nc(SCC(=O)N/N=C/c3ccco3)cc(C)c2c1 | 1 | 3 | -3 | 5 | -2 | 0 | . | .
O=c1c2ccccc2[nH]c(=S)n1CCC1=CCCCC1 | 6 | 5 | -26 | 113* | -2 | -1 | 125* | 24*
CCCC(NS(=O)(=O)c1ccc(C)cc1)C(=O)O (stereo not given) | 3 | -2 | 0 | 1 | -2 | 5 | . | .
CN(C)c1ccc(/C=C(\C#N)C(=O)Nc2nc3c(s2)CCN(Cc2ccccc2)C3)cc1 | -12 | 1 | -3 | 6 | -4 | 1 | . | .
COc1ccc(OCCNC(=O)c2ccc3nc(C)c(N(C)Cc4ccc(NC(C)=O)cc4)n3c2)cc1 | 1 | 1 | . | . | 2 | 0 | . | .
Cc1c(C(=O)Nc2nccs2)oc2ccc(Br)cc12 | -24 | 4 | -1 | 86* | -8 | 0 | 132* | 22*
COC(=O)/C(=C(O)\C=C\c1ccccc1[N+](=O)[O-])c1nc2ccccc2[nH]1 | 3 | 17 | -7 | 92* | 1 | 0 | 113* | 47*
CCCN1CCCCC(NC(=O)c2ccc(F)c(F)c2)C1=O (stereo not given) | -9 | 1 | . | . | -3 | 0 | . | .
Cc1ccc(S(=O)(=O)NCC(=O)OCc2cc(=O)oc3c(C)c(C)ccc23)cc1C | -11 | 4 | -9 | -1 | 1 | 0 | . | .
COc1ccc(Cl)cc1C(=O)O/N=C(\N)c1ccccn1 | 0 | 0 | 0 | 17 | -1 | 0 | . | .
Clc1ccc(-c2csc(N/N=C\c3cccnc3)n2)cc1 | 4 | 10 | 4 | -2 | 3 | -4 | . | .
OCCCN1CCC2(CCC(c3ccccc3)CC2)C1 (stereo not given) | 16 | 4 | . | . | 6 | 0 | . | .
Clc1nssc1=Nc1ccccc1 | . | . | 5 | . | . | . | . | .
Cc1cc(Cl)ccc1C(O)c1ncc(-c2ccc(C(F)(F)F)cc2)[nH]1 (stereo not given) | 16 | 1 | . | . | 7 | 1 | . | .
Cc1cc(C)n2nc(N)c(N=Nc3ccc(Cl)cc3)c2n1 | -2 | 7 | -9 | 109* | 2 | 0 | 98* | 31*
CN(C)C(=O)C[C@H]1C[C@@H]2c3cc(NC(=O)NC4CCCC4)ccc3O[C@@H]2[C@@H](CO)O1 | -3 | 1 | . | . | -1 | 0 | . | .
CCc1c(C)c(C#N)c2nc3ccccc3n2c1NCC1CCCO1 (stereo not given) | -67 | 1 | 3 | 1 | -21 | 2 | . | .
SMILES | ADAM10 inh | rCAG RNA binder | GRIN3A LBD mod | AHR activator | ADAM17 inh | proKLK7 act | AHR act cf | PXR counter
Cc1cccc(Nc2nc(-c3cccs3)cs2)n1 | -21 | 11 | -6 | 87* | -8 | 2 | 161* | 21*
CC(=O)c1cccc(-c2ccc3c(c2)C(C)(Cc2ccccc2C#N)C(=O)N3)c1 (stereo not given) | -1 | 3 | . | . | -2 | -1 | . | .
CC(=O)Nc1ccc(Nc2c([N+](=O)[O-])c(=O)n(-c3ccccc3)c3ccccc23)cc1 | 5 | 1 | -1 | -1 | -4 | 0 | . | .
C=CCNC(=O)c1cc(-c2cccnc2)nc2ccccc12 | 7 | -1 | -1 | 7 | -2 | 0 | . | .
O=C(Nc1ccc(Br)cc1F)c1cccnc1 | -3 | -5 | 3 | 126* | -4 | 1 | 60* | 26*
Cn1c2ccccc2c(=O)c2ccc(NCCc3cccs3)cc21 | i | 14 | -3 | 111* | i | -147 | -2 | 113*
CCOC(=O)c1sc(N2C(=O)C(O)=C(C(=O)c3ccc(C)o3)C2c2ccc(OC)c(OC)c2)nc1C (stereo not given) | 2 | 33 | -3 | 10 | 1 | 0 | . | .
O=C(NCCOc1ccccc1)C1Nc2ccc(C(F)(F)F)cc2C2c3ccccc3CC12 (stereo not given) | -6 | 6 | 4 | 87* | -3 | 0 | 7 | 78*
Cc1cccc(S(=O)(=O)NC(=O)C2(C)CCN2C(=O)C2(c3ccc(Cl)cc3)CC2)c1 (stereo not given) | 3 | 32 | . | . | 3 | 1 | . | .
Cc1cccc(C(=O)Nc2nc3ncccn3c2-c2ccc(F)c(F)c2)c1 | -258 | 4 | . | . | -66 | 5 | . | .
O=C(Nc1cccc(-c2cn3c(n2)SCC3)c1)c1ccc2ccccc2n1 | -3 | 16 | -11 | 94* | 0 | 0 | 54* | 39*
CC(=O)Oc1ccccc1/C=C/c1ccc2ccccc2[n+]1C | -13 | -1 | 0 | 111* | -6 | -1 | 21 | 14*
COC(=O)c1[nH]c2ccccc2c1NC(=O)c1ccccc1F | 4 | -1 | 2 | 12 | 0 | 0 | . | .
Cc1cccc2c1-c1sc(C(=O)N3CCCCC3)cc1CO2 | i | 1 | 0 | -1 | -281 | -21 | . | .
COc1ccc(CCNc2nc(-c3cccnc3)cs2)cc1OC | 4 | -3 | -1 | 2 | 3 | 0 | . | .
COc1ccc(N2C(=O)c3n[nH]c(C)c3C2c2ccccc2)cc1 (stereo not given) | -1 | 3 | . | . | 3 | 0 | . | .
CCOc1ccc(/C=N/NC(=O)c2cc3c(OC)cc(OC)cc3[nH]2)cc1OC | -110 | 7 | -3 | 85* | -55 | -4 | 86* | 21*
Cc1sc(NC(=O)C2=COCCO2)nc1-c1ccc(Br)cc1 | -13 | 5 | -23 | 99* | -9 | 1 | 94* | 34*

Assay outcomes: PubChem, several laboratories
